The subject of this assay is Escherichia coli BW25113. The assay can be described thus: plate-normalized OD600 growth (mean of duplicates) (OD600 (normalized)); higher = more growth (less inhibition). Particulars: 10 µM. As to the method: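 E. coli BW25113 in LB (100 µl, 96-well, no shaking) was exposed to 10 µM of each compound (here the ChemBridge subset of a ~30,000-member library) and grown at 37°C for 24 h or 15°C for 48 h, in duplicate. Growth was read as OD600 and the duplicate ODs were normalized across screening plates to correct plate-to-plate variation.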

Over roughly 1,600 compounds, “plate-normalized OD600 growth (mean of duplicates)” has its median near 0.31; the lowest 2% begin near 0.23. Only a selection was taken, and the lowest values are over-represented in it overall.

As to `CCN(CC)C(=O)c1ccc([N+](=O)[O-])o1`, the “plate-normalized OD600 growth” value worked out at 0.247 (temperature: 15°C, 48 h) and 0.627 (temperature: 37°C, 24 h).

Take `CCN(CC)CCOc1ccccc1Br`: the “plate-normalized OD600 growth” value is 0.233 (temperature: 15°C, 48 h) and 0.621 (temperature: 37°C, 24 h).

For the compound `O=C(Nc1ccc(Oc2ccc(NC(=O)c3cccnc3)cc2)cc1)c1cccnc1`, the “plate-normalized OD600 growth” value is 0.27 (temperature: 15°C, 48 h) and 0.629 (temperature: 37°C, 24 h).

Regarding `O=C(CC1Nc2ccccc2NC1=O)Nc1ccc(Cl)cc1` (configuration not stated), the “plate-normalized OD600 growth” value reads like this: (temperature: 15°C, 48 h) 0.215; (temperature: 37°C, 24 h) 0.6.

With `CCC1CCC(NCc2cccc(OC)c2OC)CC1` (configuration not stated), the “plate-normalized OD600 growth” value was determined as 0.253 (temperature: 15°C, 48 h) and 0.603 (temperature: 37°C, 24 h).

As for `CN(C)c1ccc(CN2CCc3ccccc3C2)cc1`, the “plate-normalized OD600 growth” value reads like this: (temperature: 15°C, 48 h) 0.244; (temperature: 37°C, 24 h) 0.619.

Turning to `CC(=O)c1sc(Nc2ccc(Oc3ccccc3)cc2)nc1C`, the “plate-normalized OD600 growth” value (temperature: 15°C, 48 h) was determined as 0.223 and the “plate-normalized OD600 growth” value (temperature: 37°C, 24 h) was 0.607.

With `Cn1c2ccccc2c2nc3ccc([N+](=O)[O-])cc3cc21`, the “plate-normalized OD600 growth” value runs as follows: (temperature: 15°C, 48 h) 0.249; (temperature: 37°C, 24 h) 0.639.

With `Fc1ccc(CN2CCN(c3ccccn3)CC2)c(F)c1`, the “plate-normalized OD600 growth” value runs as follows: (temperature: 15°C, 48 h) 0.244; (temperature: 37°C, 24 h) 0.601.

Regarding `CC(=O)Nc1ccc(-c2cc(-c3ccc(NC(C)=O)cc3)nc(-c3ccccc3)n2)cc1`, the “plate-normalized OD600 growth” value runs as follows: (temperature: 15°C, 48 h) 0.246; (temperature: 37°C, 24 h) 0.587.

As to `COc1ccc(N/C=C(/c2cc(O)ccc2O)[N+](=O)[O-])cc1`, the “plate-normalized OD600 growth” value was determined as 0.255 (temperature: 15°C, 48 h) and 0.624 (temperature: 37°C, 24 h).

On to `N#CCCN(CCN1CCCC1)S(=O)(=O)c1cccc2nsnc12`, for which the “plate-normalized OD600 growth” value by setting is: (temperature: 15°C, 48 h) 0.253; (temperature: 37°C, 24 h) 0.624.

For the compound `O=C(Nc1ccc(Cl)cc1)c1ccccc1Br`, the “plate-normalized OD600 growth” value by setting is: (temperature: 15°C, 48 h) 0.264; (temperature: 37°C, 24 h) 0.633.

Regarding `C/C=C(\C)CN1CCN(CCOCCO)CC1`, the “plate-normalized OD600 growth” value by setting is: (temperature: 15°C, 48 h) 0.269; (temperature: 37°C, 24 h) 0.664.

Consider `CCOc1ccccc1N1CCN(C(=O)c2ccccc2C)CC1`, for which the “plate-normalized OD600 growth” value stood at 0.287 (temperature: 15°C, 48 h) and 0.646 (temperature: 37°C, 24 h).

`N#CC1=C(N)OC2=C(C(=O)CCC2)C1c1cccnc1` (configuration not stated): the “plate-normalized OD600 growth” value stood at 0.238 (temperature: 15°C, 48 h) and 0.629 (temperature: 37°C, 24 h).

Turning to `CC1CCCC(C)N1C(=O)c1ccc(Br)cc1` (configuration not stated), the “plate-normalized OD600 growth” value (temperature: 15°C, 48 h) was found to be 0.25 and the “plate-normalized OD600 growth” value (temperature: 37°C, 24 h) came to 0.617.

`COc1ccc(NC(=O)c2ccccc2Br)c(OC)c1`: the “plate-normalized OD600 growth” value (temperature: 15°C, 48 h) was determined as 0.258 and the “plate-normalized OD600 growth” value (temperature: 37°C, 24 h) was 0.615.

For the compound `O=C1CCCc2c1nc(-c1ccccc1)n2O`, the “plate-normalized OD600 growth” value reads like this: (temperature: 15°C, 48 h) 0.272; (temperature: 37°C, 24 h) 0.662.

On to `COc1ccc(CNCCC2CCOC(C)(C)C2)cc1` (configuration not stated), for which the “plate-normalized OD600 growth” value is, setting by setting: (temperature: 15°C, 48 h) 0.263; (temperature: 37°C, 24 h) 0.65.

Take `N#Cc1c(N)nc2c(c1-c1ccco1)CCCCCC2`: the “plate-normalized OD600 growth” value by setting is: (temperature: 15°C, 48 h) 0.249; (temperature: 37°C, 24 h) 0.615.

Turning to `C=CCOc1ccccc1CN1CCCN(C)CC1`, the “plate-normalized OD600 growth” value is, setting by setting: (temperature: 15°C, 48 h) 0.217; (temperature: 37°C, 24 h) 0.595.

In the case of `CCOc1cc(/C=C(\C#N)c2nc(-c3ccc(OC)cc3)cs2)ccc1O`, the “plate-normalized OD600 growth” value is 0.262 (temperature: 15°C, 48 h) and 0.615 (temperature: 37°C, 24 h).

In the case of `Cc1cc(C)c(S(=O)(=O)Nc2cc(C)on2)c(C)c1`, the “plate-normalized OD600 growth” value runs as follows: (temperature: 15°C, 48 h) 0.243; (temperature: 37°C, 24 h) 0.612.

`O=C1CC(N2CCOCC2)C(=O)N1c1ccc(I)cc1` (configuration not stated): the “plate-normalized OD600 growth” value reads like this: (temperature: 15°C, 48 h) 0.257; (temperature: 37°C, 24 h) 0.645.

For `Cc1cc(C)n(C(=O)c2ccccc2F)n1`, the “plate-normalized OD600 growth” value was found to be 0.251 (temperature: 15°C, 48 h) and 0.635 (temperature: 37°C, 24 h).

Consider `COc1ccc(-c2cc(=O)n(CCC#N)[nH]2)cc1`, for which the “plate-normalized OD600 growth” value (temperature: 15°C, 48 h) stood at 0.266 and the “plate-normalized OD600 growth” value (temperature: 37°C, 24 h) was 0.622.

Regarding `O=C(/C=C/c1ccc(-c2ccc(F)cc2)o1)c1cccs1`, the “plate-normalized OD600 growth” value (temperature: 15°C, 48 h) came out at 0.253 and the “plate-normalized OD600 growth” value (temperature: 37°C, 24 h) turned out to be 0.617.

Regarding `OC(COc1ccc(C23CC4CC(CC(C4)C2)C3)cc1)CN1CCOCC1` (configuration not stated), the “plate-normalized OD600 growth” value (temperature: 15°C, 48 h) was determined as 0.243 and the “plate-normalized OD600 growth” value (temperature: 37°C, 24 h) turned out to be 0.592.

Regarding `COc1ccccc1NS(=O)(=O)c1ccc(C(C)(C)C)cc1`, the “plate-normalized OD600 growth” value by setting is: (temperature: 15°C, 48 h) 0.254; (temperature: 37°C, 24 h) 0.618.

Consider `O=C(NC1C[C@@H]1c1ccccc1)[C@@H]1CC1c1ccccc1` (some centres not stated), for which the “plate-normalized OD600 growth” value was 0.272 (temperature: 15°C, 48 h) and 0.63 (temperature: 37°C, 24 h).

`CN(C)c1nc(N)nc(-c2ccco2)n1`: the “plate-normalized OD600 growth” value runs as follows: (temperature: 15°C, 48 h) 0.226; (temperature: 37°C, 24 h) 0.632.

On to `CN(Cc1ccccc1)C1CC(=O)N(c2ccc(C(=O)O)cc2)C1=O` (configuration not stated), for which the “plate-normalized OD600 growth” value was 0.246 (temperature: 15°C, 48 h) and 0.621 (temperature: 37°C, 24 h).

Take `O=C(NC1CCCCCC1)c1ccc([N+](=O)[O-])cc1`: the “plate-normalized OD600 growth” value came to 0.212 (temperature: 15°C, 48 h) and 0.629 (temperature: 37°C, 24 h).

Consider `O=C(/C=C/c1ccc(-c2cc(Cl)ccc2Cl)o1)c1ccco1`, for which the “plate-normalized OD600 growth” value amounted to 0.25 (temperature: 15°C, 48 h) and 0.612 (temperature: 37°C, 24 h).

Take `C1CCCC(NCCN2CCCCC2)CCC1`: the “plate-normalized OD600 growth” value (temperature: 15°C, 48 h) was determined as 0.234 and the “plate-normalized OD600 growth” value (temperature: 37°C, 24 h) stood at 0.588.

Take `Cc1ccc(S(=O)(=O)N(CC(=O)O)c2cccc(Cl)c2)cc1`: the “plate-normalized OD600 growth” value reads like this: (temperature: 15°C, 48 h) 0.268; (temperature: 37°C, 24 h) 0.636.

For the compound `CN(CCc1ccccn1)Cc1ccc(Cl)c(Cl)c1`, the “plate-normalized OD600 growth” value was found to be 0.222 (temperature: 15°C, 48 h) and 0.622 (temperature: 37°C, 24 h).

For `CCOc1ccc(Br)cc1/C=C(\C#N)c1nc2ccccc2[nH]1`, the “plate-normalized OD600 growth” value by setting is: (temperature: 15°C, 48 h) 0.255; (temperature: 37°C, 24 h) 0.657.

On to `COc1ccc(Cl)cc1NC(=O)c1ccccc1Br`, for which the “plate-normalized OD600 growth” value stood at 0.222 (temperature: 15°C, 48 h) and 0.627 (temperature: 37°C, 24 h).

Regarding `CC(Nc1cc(=O)n(C)c(=O)[nH]1)c1ccccc1` (configuration not stated), the “plate-normalized OD600 growth” value reads like this: (temperature: 15°C, 48 h) 0.254; (temperature: 37°C, 24 h) 0.611.

On to `NNC(=O)c1cc(-c2ccc([N+](=O)[O-])cc2)nc2ccccc12`, for which the “plate-normalized OD600 growth” value reads like this: (temperature: 15°C, 48 h) 0.251; (temperature: 37°C, 24 h) 0.647.

For `COc1ccc2nc3c(nc2c1)C(=O)c1ccccc1-3`, the “plate-normalized OD600 growth” value by setting is: (temperature: 15°C, 48 h) 0.234; (temperature: 37°C, 24 h) 0.611.

Regarding `CC(=O)NC(Cc1ccccc1)Cc1ccccc1`, the “plate-normalized OD600 growth” value (temperature: 15°C, 48 h) came out at 0.248 and the “plate-normalized OD600 growth” value (temperature: 37°C, 24 h) was found to be 0.608.

For `COc1cccc(N2CCN(C3C4CC5CC(C4)CC3C5)CC2)c1` (configuration not stated), the “plate-normalized OD600 growth” value runs as follows: (temperature: 15°C, 48 h) 0.291; (temperature: 37°C, 24 h) 0.627.

For the compound `Brc1ccc(CN2CCN(Cc3ccc4c(c3)OCO4)CC2)s1`, the “plate-normalized OD600 growth” value (temperature: 15°C, 48 h) was 0.262 and the “plate-normalized OD600 growth” value (temperature: 37°C, 24 h) worked out at 0.639.

On to `Fc1ccccc1OCCCCN1CCCCC1`, for which the “plate-normalized OD600 growth” value reads like this: (temperature: 15°C, 48 h) 0.214; (temperature: 37°C, 24 h) 0.61.

In the case of `CCN(CC)CCN(C)Cc1cccc([N+](=O)[O-])c1`, the “plate-normalized OD600 growth” value by setting is: (temperature: 15°C, 48 h) 0.245; (temperature: 37°C, 24 h) 0.601.

On to `CCC1CCCCN1C(=O)c1cccc([N+](=O)[O-])c1C` (configuration not stated), for which the “plate-normalized OD600 growth” value runs as follows: (temperature: 15°C, 48 h) 0.247; (temperature: 37°C, 24 h) 0.612.

For `O=C(c1ccc(Br)o1)N1CCN(c2ccc([N+](=O)[O-])cc2)CC1`, the “plate-normalized OD600 growth” value runs as follows: (temperature: 15°C, 48 h) 0.262; (temperature: 37°C, 24 h) 0.622.

Take `Cn1cccc1C1Nc2ccccc2NC2=C1C(=O)CC(C)(C)C2` (configuration not stated): the “plate-normalized OD600 growth” value reads like this: (temperature: 15°C, 48 h) 0.222; (temperature: 37°C, 24 h) 0.609.

Turning to `Cc1cc(C)n(C(=O)c2ccc(Cl)cc2)n1`, the “plate-normalized OD600 growth” value runs as follows: (temperature: 15°C, 48 h) 0.256; (temperature: 37°C, 24 h) 0.636.

With `O=S(=O)(c1ccc(Cl)c(Cl)c1)N1CCCCC1`, the “plate-normalized OD600 growth” value (temperature: 15°C, 48 h) was determined as 0.252 and the “plate-normalized OD600 growth” value (temperature: 37°C, 24 h) is 0.619.

With `COc1ccc(C(C)=O)cc1Cc1c(O)nc(SC)[nH]c1=O`, the “plate-normalized OD600 growth” value runs as follows: (temperature: 15°C, 48 h) 0.247; (temperature: 37°C, 24 h) 0.629.

For `CCOc1ccc(NC(=O)CC2Nc3ccccc3NC2=O)cc1` (configuration not stated), the “plate-normalized OD600 growth” value is, setting by setting: (temperature: 15°C, 48 h) 0.273; (temperature: 37°C, 24 h) 0.648.

For `O=C(CC1Nc2ccccc2NC1=O)Nc1ccccc1` (configuration not stated), the “plate-normalized OD600 growth” value amounted to 0.24 (temperature: 15°C, 48 h) and 0.597 (temperature: 37°C, 24 h).

Values taken from the supplement of paper PMC4371806.
